Data published in PubChem BioAssay.
The source made the active and inactive calls.

Legend:
[1] = biological target: Albumin (Bos taurus) (UniProt P02769); test: bovine serum albumin binders on microarray, profiling panel, artefact control for SMM control protein annotation, biochemical, small-molecule microarray, Alexa647 label, 635/667 nm fluorescence (AID 1118); settings: BSA-A647 binding, fluorescence 635 nm, higher = more signal;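 also: score merges 667 nm emission intensity and signal-to-noise per printed compound spot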
[2] = small-molecule microarray binders of probe aXIP, primary screen, biochemical, NeuroSMM set, 635/667 nm fluorescence (AID 1119); settings: higher = more signal, called active from +8 up or from −8 down;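 also: probe is the protein aXip251-270 applied at 1 µg/mL to compound-printed slides; binding of probe to printed compounds measured as 667 nm fluorescence plus signal to noise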
[3] = small-molecule binders of probe aNOTCH3, primary screen, biochemical, small-molecule microarray, 635/667 nm fluorescence (AID 1120); settings: higher = more signal;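 also: probe is a biotin-tagged antibody raised against NOTCH3 rather than NOTCH3 protein; score merges spot fluorescence near 667 nm with spot signal to noise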
[4] = small-molecule binders of probe aNOTCH2, primary screen, biochemical, small-molecule microarray, 635/667 nm fluorescence (AID 1121); settings: higher = more signal;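 also: score merges feature fluorescence read at 667 nm with its signal to noise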
[5] = biological target: Carbonic anhydrase 2 (Homo sapiens) (UniProt P00918); test: CAII small-molecule binders, profiling panel, biochemical, small-molecule microarray, Alexa647-labelled CAII (AID 1122); settings: CAII-A647 binding fluorescence, higher = more signal
[6] = COS7 lysate on small-molecule microarray, probe aHis, 635 nm (AID 1123); settings: COS7 cell lysate, fluorescence, higher = more signal;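 also: z-score combines 667nm fluorescence intensity with signal-to-noise per printed compound spot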
[7] = compound binding in COS7 lysate, probe aLAP1, primary screen, cell lysate, small-molecule microarray (AID 1124); settings: probe aLAP1, fluorescence, higher = more signal;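 also: lysate comes from COS7 cells expressing LAP1 and is applied at 0.3 µg/mL; score merges spot fluorescence near 667 nm with signal-to-noise over triplicate slides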
[8] = system: Sam68 (KHDRBS1); test: Sam68 small-molecule binders, primary screen, biochemical, small-molecule microarray, 635 nm fluorescence (AID 1125); settings: small-molecule microarray binding, higher = more signal;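 also: score merges 667 nm channel intensity with signal to noise over triplicate slides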
[9] = system: Chordin-like protein 2 (CHRDL2); test: CHRDL2 small-molecule binders, primary screen, biochemical, small-molecule microarray, 635 nm fluorescence (AID 1126); settings: small-molecule microarray binding, fluorescence 635 nm; higher = more signal;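 also: printed compound slides probed with Chrdl2 protein at 4 µg/mL for 1 h at 4 C; score merges 667 nm emission intensity with signal to noise over three replicate slides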
[10] = biological target: Concanavalin-A (Canavalia ensiformis) (UniProt P02866); test: ConA small-molecule binders, primary screen, artefact control for SMM control protein annotation, biochemical, small-molecule microarray, Alexa647 label, 635 nm (AID 1127); settings: ConA-A647 binding fluorescence, higher = more signal;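 also: z combines 667 nm emission intensity with signal-to-noise across three replicate slides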
[11] = anti-His antibody binders, primary screen, artefact control for SMM control protein annotation, biochemical, small-molecule microarray, 635 nm fluorescence (AID 1128); settings: anti-His Alexa647 antibody binding, higher = more signal;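 also: score merges feature fluorescence with signal-to-noise for each printed compound spot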
[12] = system: Human papillomavirus type 1a E7 protein (residues 1-88); test: HPV1a E7 small-molecule binders, primary screen, biochemical, small-molecule microarray, residues 1-88, 635 nm (AID 1129); settings: small-molecule microarray binding, fluorescence 635 nm; higher = more signal
[13] = biological target: Focal adhesion kinase 1 (Homo sapiens) (UniProt Q05397); test: small-molecule microarray binders of FAK, primary screen, biochemical, 635/667 nm fluorescence, BSA, DTT (AID 1130); settings: PTK2 binding, 635 nm fluorescence, higher = more signal;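 also: composite of spot emission at 667 nm and signal to noise over triplicate slides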
[14] = system: Fibrinogen (Alexa647-labelled); test: fibrinogen binders on compound microarrays, profiling panel, artefact control for SMM control-protein annotation, biochemical, small-molecule microarray, 635/667 nm fluorescence (AID 1131); settings: fibrinogen-A647 binding fluorescence, higher = more signal;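 also: z-score merges 667 nm fluorescence with per-spot signal-to-noise over triplicate slides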
[15] = biological target: Follistatin (Homo sapiens) (UniProt P19883); test: follistatin binders on small-molecule microarrays, primary screen, biochemical, small-molecule microarray, 635/667 nm fluorescence (AID 1132); settings: FST binding, 635 nm fluorescence, higher = more signal
[16] = biological target: Fibroblast growth factor 2 (Homo sapiens) (UniProt P09038); test: FGF2 binders on small-molecule microarrays, primary screen, biochemical, small-molecule microarray, 635/667 nm fluorescence (AID 1133); settings: small-molecule microarray binding, FGF2, fluorescence 635/667; higher = more signal
[17] = mitochondrial membrane potential change in A549 cells, profiling panel, cell-based, JC-1 fluorescence, basal, 24 h, 100 nL (AID 1138); settings: higher = more signal;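 also: A549 lung adenocarcinoma cells under basal conditions with no added stimulus; test concentration not given here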
[18] = system: Lefty1; test: Lefty1 binders on small-molecule microarrays, primary screen, biochemical, small-molecule microarray, 635/667 nm fluorescence (AID 1139); settings: small-molecule microarray binding, fluorescence 635/667; higher = more signal
[19] = system: wheat germ agglutinin (Triticum aestivum), Alexa647-labelled; test: wheat germ agglutinin binders on compound microarrays, profiling panel, artefact control for SMM control-protein annotation, biochemical, small-molecule microarray, 635/667 nm fluorescence (AID 1140); settings: WGA-A647 binding, 635 nm fluorescence, higher = more signal;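 also: score merges 667 nm feature emission with signal to noise over triplicate slides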
[20] = biological target: Luciferin 4-monooxygenase (Photinus pyralis) (UniProt P08659); test: firefly luciferase enzyme inhibitors, primary screen, biochemical, luminescence, purified enzyme, 2006 set (AID 1141); settings: SteadyGlo luminescence, 30 min, higher = more signal, called active from +8 up or from −8 down;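 also: cell-free assay with purified firefly luciferase at 100 ng per well in PBS; test concentration not given here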
Chain of Luciferin 4-monooxygenase (Photinus pyralis) (P08659 whole entry, looked up): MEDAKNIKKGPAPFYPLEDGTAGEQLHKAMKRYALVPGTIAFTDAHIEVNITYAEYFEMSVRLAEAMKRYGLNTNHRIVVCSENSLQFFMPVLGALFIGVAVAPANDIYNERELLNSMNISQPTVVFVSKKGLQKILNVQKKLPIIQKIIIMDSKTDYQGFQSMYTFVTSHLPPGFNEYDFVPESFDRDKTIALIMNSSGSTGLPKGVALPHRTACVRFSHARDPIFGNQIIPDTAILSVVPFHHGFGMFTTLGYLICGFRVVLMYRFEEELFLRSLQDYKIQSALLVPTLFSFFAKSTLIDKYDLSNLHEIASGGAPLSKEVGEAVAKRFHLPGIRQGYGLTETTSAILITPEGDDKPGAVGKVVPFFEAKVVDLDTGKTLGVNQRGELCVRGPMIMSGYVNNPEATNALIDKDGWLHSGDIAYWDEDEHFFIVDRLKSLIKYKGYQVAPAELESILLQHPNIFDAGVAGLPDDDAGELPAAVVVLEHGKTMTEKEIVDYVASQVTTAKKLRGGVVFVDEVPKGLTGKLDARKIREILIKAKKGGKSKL

Chain of Albumin (Bos taurus) (P02769 whole entry, looked up): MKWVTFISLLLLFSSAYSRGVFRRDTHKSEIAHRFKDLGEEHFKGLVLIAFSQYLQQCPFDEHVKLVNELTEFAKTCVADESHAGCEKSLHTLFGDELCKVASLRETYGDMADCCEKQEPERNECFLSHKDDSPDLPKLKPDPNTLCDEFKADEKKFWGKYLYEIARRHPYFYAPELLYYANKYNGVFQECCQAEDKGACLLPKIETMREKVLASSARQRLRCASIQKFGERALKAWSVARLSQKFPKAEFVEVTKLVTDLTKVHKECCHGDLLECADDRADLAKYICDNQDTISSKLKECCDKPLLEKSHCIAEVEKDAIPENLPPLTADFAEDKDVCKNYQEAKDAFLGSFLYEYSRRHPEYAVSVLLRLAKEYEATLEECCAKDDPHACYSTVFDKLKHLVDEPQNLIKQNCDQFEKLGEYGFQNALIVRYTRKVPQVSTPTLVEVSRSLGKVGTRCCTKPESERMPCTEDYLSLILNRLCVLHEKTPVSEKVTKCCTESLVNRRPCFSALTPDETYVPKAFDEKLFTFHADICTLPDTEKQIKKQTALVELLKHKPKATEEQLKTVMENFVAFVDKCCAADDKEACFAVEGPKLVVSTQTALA
Chain of Fibroblast growth factor 2 (Homo sapiens) (P09038 whole entry, looked up): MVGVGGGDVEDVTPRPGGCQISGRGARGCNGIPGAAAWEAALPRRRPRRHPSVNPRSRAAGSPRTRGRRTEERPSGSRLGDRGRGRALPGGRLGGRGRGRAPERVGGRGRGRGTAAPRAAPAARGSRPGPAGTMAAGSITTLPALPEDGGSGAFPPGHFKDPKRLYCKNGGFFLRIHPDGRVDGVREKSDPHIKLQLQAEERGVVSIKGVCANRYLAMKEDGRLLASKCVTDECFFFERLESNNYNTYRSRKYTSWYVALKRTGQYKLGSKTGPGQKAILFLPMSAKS
Chain of Follistatin (Homo sapiens) (P19883 whole entry, looked up): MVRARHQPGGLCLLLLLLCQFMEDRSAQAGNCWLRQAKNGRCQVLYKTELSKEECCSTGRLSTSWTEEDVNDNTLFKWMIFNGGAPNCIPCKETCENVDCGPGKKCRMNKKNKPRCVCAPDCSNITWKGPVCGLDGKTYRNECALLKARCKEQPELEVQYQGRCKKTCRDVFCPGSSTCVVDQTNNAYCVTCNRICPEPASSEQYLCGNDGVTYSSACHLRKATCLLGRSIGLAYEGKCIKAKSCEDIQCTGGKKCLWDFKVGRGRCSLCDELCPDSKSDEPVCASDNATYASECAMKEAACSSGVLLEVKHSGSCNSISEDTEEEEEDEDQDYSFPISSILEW
Chain of Focal adhesion kinase 1 (Homo sapiens) (Q05397 whole entry, looked up): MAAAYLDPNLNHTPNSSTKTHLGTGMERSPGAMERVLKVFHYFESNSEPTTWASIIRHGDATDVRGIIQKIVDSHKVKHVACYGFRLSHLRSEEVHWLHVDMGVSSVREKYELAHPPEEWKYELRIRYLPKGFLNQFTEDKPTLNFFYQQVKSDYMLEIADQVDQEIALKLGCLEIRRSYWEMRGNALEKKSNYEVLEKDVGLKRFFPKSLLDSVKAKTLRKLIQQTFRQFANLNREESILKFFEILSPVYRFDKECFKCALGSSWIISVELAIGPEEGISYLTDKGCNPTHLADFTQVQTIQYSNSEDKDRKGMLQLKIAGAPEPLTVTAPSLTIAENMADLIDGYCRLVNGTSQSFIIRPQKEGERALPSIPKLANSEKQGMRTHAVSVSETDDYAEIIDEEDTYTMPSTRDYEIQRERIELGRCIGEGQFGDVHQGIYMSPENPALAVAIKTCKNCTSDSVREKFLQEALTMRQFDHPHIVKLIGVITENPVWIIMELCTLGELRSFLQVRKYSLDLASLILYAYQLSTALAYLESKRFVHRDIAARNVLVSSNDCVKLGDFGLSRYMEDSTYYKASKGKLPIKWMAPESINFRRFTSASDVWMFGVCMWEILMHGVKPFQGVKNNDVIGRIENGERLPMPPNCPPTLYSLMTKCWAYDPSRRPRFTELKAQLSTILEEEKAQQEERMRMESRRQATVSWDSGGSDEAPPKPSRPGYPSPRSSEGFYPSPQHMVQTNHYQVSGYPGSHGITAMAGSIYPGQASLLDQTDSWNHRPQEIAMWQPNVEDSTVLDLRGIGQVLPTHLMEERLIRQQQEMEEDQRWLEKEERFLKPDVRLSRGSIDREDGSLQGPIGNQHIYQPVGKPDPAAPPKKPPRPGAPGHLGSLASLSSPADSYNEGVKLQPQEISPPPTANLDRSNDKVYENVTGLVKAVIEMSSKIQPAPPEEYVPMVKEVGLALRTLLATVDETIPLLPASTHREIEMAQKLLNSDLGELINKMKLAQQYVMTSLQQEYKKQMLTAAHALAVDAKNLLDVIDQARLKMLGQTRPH
Chain of Concanavalin-A (Canavalia ensiformis) (P02866 whole entry, looked up): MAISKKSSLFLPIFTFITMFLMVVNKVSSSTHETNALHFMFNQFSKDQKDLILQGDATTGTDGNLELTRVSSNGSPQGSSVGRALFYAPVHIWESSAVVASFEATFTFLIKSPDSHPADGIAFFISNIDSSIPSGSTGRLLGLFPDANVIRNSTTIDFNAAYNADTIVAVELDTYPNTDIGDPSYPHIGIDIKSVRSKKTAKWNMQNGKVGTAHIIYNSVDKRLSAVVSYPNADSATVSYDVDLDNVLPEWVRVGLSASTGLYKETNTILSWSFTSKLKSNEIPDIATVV

Row | Structure (SMILES) | composite z-score [1] | composite Z-score [2] | composite z-score [3] | composite z-score [4] | composite z-score [5] | composite z-score [6] | composite z-score [7] | composite z-score [8] | composite z-score [9] | composite z-score [10] | composite z-score [11] | composite z-score [12] | composite z-score [13] | composite z-score [14] | composite z-score [15] | composite z-score [16] | z-score [17] | composite z-score [18] | composite z-score [19] | z-score [20]
1 | CN1C(=O)C2C(C1=O)C1C=C(CCCO)C2C(C2CC2)N1C (stereo not given) | 0.913 | 0.178 (inactive) | -0.16 | -0.149 | 0.839 | 0.746 | -0.67 | -0.293 | -0.338 | -1.39 | -0.194 | -0.404 | 0.813 | -1.04 | -0.39 | 0.628 | 0.772 | -0.991 | 0.0425 | -0.224 (inactive)
2 | CC(C)Cc1ccc(CN2CC[C@@H](NC(=O)c3ccccc3)C2)cc1 | 0.767 | 0.196 (inactive) | -0.129 | -0.109 | -0.0412 | -0.0414 | -0.0172 | -0.252 | 0.345 | -0.52 | 0.44 | -1.55 | -0.144 | 0.411 | -0.0213 | -0.382 | 1.81 | 0.247 | 0.0191 | 0.525 (inactive)
3 | CCCCN1CC=CC23O[C@@H]4/C=C\CCCOC(=O)C4[C@H]2C(=O)N(CCCCCCO)[C@@H]3C1=O (stereo not given in full) | -0.768 | 0.276 (inactive) | -0.165 | -0.172 | 0.83 | 1.66 | 1.17 | 0.177 | -1.87 | -0.535 | 0.193 | -0.0399 | 0.0326 | -1.21 | -1.02 | -0.621 | 1.56 | -0.331 | -0.13 | -0.0067 (inactive)
4 | C=CC[C@H](O)c1ccc(O)c(F)c1 | -0.394 | 0.404 (inactive) | -0.849 | -0.157 | 0.828 | -0.268 | -0.0732 | -1.45 | -2.24 | -1.09 | -0.234 | -1.35 | -0.677 | -2.61 | -1.28 | -0.975 | 0.414 | -0.618 | -0.318 | -0.857 (inactive)
5 | C[C@H]1C2[C@H](Cc3ccccc3)NC(=O)[C@]23C(=O)N[C@@H](Cc2ccccc2)C(=O)N2CCC[C@H]2C(=O)NC/C=C/CC/C=C/C3[C@@H]2O[C@]12C (stereo not given in full) | 0.688 | -0.571 (inactive) | 0.073 | -0.159 | 0.619 | 0.501 | 0.472 | 0.868 | 0.638 | 0.236 | 0.196 | 0.965 | -0.153 | 0.596 | 0.925 | 0.359 | 0.974 | 0.754 | 0.0255 | 0.527 (inactive)
6 | COC(=O)Cn1c(C(=O)N(C)C)cc2c1C[C@H]1CN(C(=O)c3ccccc3)[C@@](Cc3ccccc3)(C(=O)OC)[C@@H]21 | 0.759 | -0.265 (inactive) | 0.194 | 0.417 | 0.792 | 1.55 | 0.817 | -0.627 | -0.537 | 0.169 | 0.733 | 0.278 | 0.499 | -0.254 | -0.253 | 0.179 | 0.553 | -0.0528 | 0.533 | 3.15 (inactive)
